From PubChem
Mot1-301 SUMO – SUMOylation pathway inhibition by Mot1-301 growth rescue; 1% of 320,000 active; growth rescue, % at 18.8 µM; S. cerevisiae Mot1-301 growth rescue, ATP luminescence, 38.5C; percent above DMSO median, 100 means doubled;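 active = every valid replicate shows activation above 250% relative to neutral control wells; inactive = the rest, any valid replicate at or below 250%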;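 note: OY570 slx delta 5 strain wells were the positive control but not used for scaling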
CDK5 p35 inh – inhibitors of human CDK5/p35 kinase; Q00535+Q15078; Recombinant CDK5/p35, ADP-Glo luminescence, 60 min; inhibition, % at 10 µM; 0.01% of 330,000 active; AID 488839;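 active = highest replicate inhibition of at least 50% and at least 75% of replicates reaching 50%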;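 note: plate controls were DMSO neutral control for no effect and GW8510 at 10 µM for full effect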
ALR inh – human ALR oxidase inhibition via reduced H2O2; P55789; purified ALR, DTT oxidation, H2O2 HRP-luminol luminescence; inhibition, % (no concentration beside the values); 3.8% of 290,000 active; AID 485317;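 active = mean replicate inhibition above about 79%, with every replicate also reaching it, limit read from the data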
NSD2 HMT inh – blocks human histone methyltransferase NSD2. NSD2 peptide methylation, AlphaScreen, 120 min. O96028. AID 743445. inhibition, % at 12.5 µM. 0.54% of 310,000 active; in the data active = inhibition above about 50%
Target sequence (O96028 whole entry, looked up): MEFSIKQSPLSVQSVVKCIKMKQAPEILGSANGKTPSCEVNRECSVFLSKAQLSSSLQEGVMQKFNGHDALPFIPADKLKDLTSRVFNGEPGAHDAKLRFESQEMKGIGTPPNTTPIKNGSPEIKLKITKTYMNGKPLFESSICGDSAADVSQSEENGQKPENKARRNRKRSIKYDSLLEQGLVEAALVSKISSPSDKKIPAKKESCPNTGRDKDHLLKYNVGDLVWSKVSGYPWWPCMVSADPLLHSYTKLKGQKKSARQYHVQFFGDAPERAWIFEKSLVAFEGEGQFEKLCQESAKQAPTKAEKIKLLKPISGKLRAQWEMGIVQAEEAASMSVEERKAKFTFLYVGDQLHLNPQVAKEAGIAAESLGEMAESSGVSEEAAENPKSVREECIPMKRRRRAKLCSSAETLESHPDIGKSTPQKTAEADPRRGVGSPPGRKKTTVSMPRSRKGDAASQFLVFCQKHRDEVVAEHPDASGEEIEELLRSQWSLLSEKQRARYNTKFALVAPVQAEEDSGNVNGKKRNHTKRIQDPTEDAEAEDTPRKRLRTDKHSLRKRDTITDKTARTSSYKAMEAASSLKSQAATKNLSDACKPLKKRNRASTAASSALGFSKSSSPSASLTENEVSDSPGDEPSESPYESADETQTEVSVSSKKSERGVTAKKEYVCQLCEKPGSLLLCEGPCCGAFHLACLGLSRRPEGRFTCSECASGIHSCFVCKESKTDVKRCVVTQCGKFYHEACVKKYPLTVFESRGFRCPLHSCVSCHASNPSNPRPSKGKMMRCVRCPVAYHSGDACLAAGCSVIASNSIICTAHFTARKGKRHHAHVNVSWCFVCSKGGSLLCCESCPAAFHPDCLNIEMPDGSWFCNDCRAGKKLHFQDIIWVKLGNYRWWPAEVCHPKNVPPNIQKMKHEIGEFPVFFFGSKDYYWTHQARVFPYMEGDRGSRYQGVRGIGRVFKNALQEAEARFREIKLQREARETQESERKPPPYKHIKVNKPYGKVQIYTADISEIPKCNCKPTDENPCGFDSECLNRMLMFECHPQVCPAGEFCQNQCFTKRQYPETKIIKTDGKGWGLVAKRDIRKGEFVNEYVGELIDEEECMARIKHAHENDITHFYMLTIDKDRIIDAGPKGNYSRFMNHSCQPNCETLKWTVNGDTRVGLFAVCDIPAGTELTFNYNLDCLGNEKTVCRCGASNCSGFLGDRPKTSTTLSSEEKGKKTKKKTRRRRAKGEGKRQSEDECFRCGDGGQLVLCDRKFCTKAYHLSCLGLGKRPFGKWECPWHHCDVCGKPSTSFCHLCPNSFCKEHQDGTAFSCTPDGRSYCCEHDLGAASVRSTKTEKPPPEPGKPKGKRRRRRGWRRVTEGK
Glyco luc inh – N-linked glycosylation inhibition. AID 588692. D54 ERlucT glycosylation luciferase reporter, 24 h; percent of 100 nM tunicamycin response. 0.23% of 360,000 active. reporter increase, % at 12.5 µM;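 active = mean luciferase reporter signal, scaled so untreated is 0 and the glycosylation-blocking control 100, at or above a set limit in every replicate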;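 note: luciferase carries N-glycosylation sites so blocking glycosylation raises the light; 0% = median of neutral control wells and 100% = median of 100 nM tunicamycin wells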
Casp6 inh – inhibitors of human caspase-6; purified caspase-6, Z-VEID-R110 cleavage fluorescence; AID 686996; P55212; inhibition, % at 12.5 µM; 0.53% of 350,000 active;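 active = mean inhibition across replicates at least about 35%, with every replicate also reaching that limit, limit read from the data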;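 note: 0% = median of neutral control wells and 100% = no fluorescence left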
Yeast Mot1 SUMO – yeast SUMO pathway inhibition in dose response | shares compounds with Mot1-301 SUMO | S. cerevisiae Mot1-301 galactose growth, ATP luminescence, 24 h; -100 = growth of slx-deleted rescue strain | growth activity, percent, % at 42 µM | 2,300 tested, under 10 active;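 active = Signal drops as the depositor expects, and the fitted half-maximal dose is no more than ten times the top valid tested dose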;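 note: more negative values mean stronger growth rescue toward the control strain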
* marks the source's active call; other numbers are inactive results; ? = inconclusive; · = not tested or not shown; + = active, no number; [ ] = dose if it differs, or a comment. Compounds with a hit are over-represented: about 3.9% of the library has one in this group of screens.

SMILES	Mot1-301 SUMO	CDK5 p35 inh	ALR inh	NSD2 HMT inh	Glyco luc inh	Casp6 inh	Yeast Mot1 SUMO
Cc1ccc(-c2cc(C(=O)N3CCCc4ccccc43)c3ccccc3n2)cc1	2	-1	-31	·	-2	·	·
Cc1ccc(/C=C/C(=O)OCC(=O)N(CC(C)C)c2c(N)n(Cc3ccccc3)c(=O)[nH]c2=O)o1	812*	0	-1	-1	3	9	0[21 µM]
CCC(C)[C@H](NC(=O)OC(C)(C)C)C(=O)NCC1CCC(C(=O)N[C@@H](Cc2ccccc2)C(=O)O)CC1 (some centres not stated)	628*	2	3	-3	5	2	-1
CCOC(=O)c1[nH]c2ccccc2c1NC(C)=O	21	1	-7	·	0	1	·
COC(=O)[C@@H]1C[C@@H]2CC[C@@H](O)C[C@@H]2N1Cc1ccc(N2CCN(C)CC2)cc1	522*	2	·	·	1	-17	0
N#Cc1ccc(-c2ccc3c(c2)[C@H]2[C@H](CCN2C(=O)C2CCC2)[C@H](CO)N3)cc1	·	·	·	·	·	1	·
O=C(/C=C/c1ccc(Cl)cc1)NCc1ccncc1	566*	-3	-1	17	2	·	1
O=C(O)[C@@H]1[C@@H](CO)[C@@H]2Cn3c(ccc(-c4ccc(F)cc4)c3=O)[C@@H]2N1CCc1ccccc1	·	·	·	·	·	-1	·
CNC(=O)c1ccccc1NC(=O)c1c(O)c2c([nH]c1=O)CCCC2	522*	-1	1	-4	0	·	0
C[C@@H]1CN([C@@H](C)CO)C(=O)c2cc(C#CC3CC3)cnc2O[C@H]1CN(C)C(=O)c1ccc(F)cc1	·	·	·	·	·	2	·
COc1ccc(N2CCN(CCCNC(=O)C(=O)c3c(C)[nH]c4ccccc34)CC2)cc1	413*	-1	32	14	-1	-3	0[21 µM]
Cc1ccc(S(=O)(=O)N[C@@H]2CC[C@H](CCn3cc(-c4ccccc4F)nn3)O[C@@H]2CO)cc1	·	·	·	·	·	1	·
Cc1cccc(-c2nc(CS(=O)CC(=O)NCC3CCCO3)c(C)o2)c1 (configuration not stated)	11	-1	·	·	1	0	·
O=C(N[C@@H]1CC[C@@H](CCn2cc(-c3ccccc3)nn2)O[C@@H]1CO)c1ccccc1F	·	·	·	·	·	-1	·
CCOC(=O)c1ccccc1NC(=O)COC(=O)CCCOc1ccccc1	-2	0	-1	0	4	3	·
CCC(=O)N1c2ccc(S(=O)(=O)N3CCN(c4ccc([N+](=O)[O-])cc4)CC3)cc2CC1C (configuration not stated)	456*	-1	-4	8	-5	-6	-1
CC(C)NC(=O)N(C)C[C@H]1OCCCC[C@@H](C)Oc2ccc(N(C)C)cc2C(=O)N([C@@H](C)CO)C[C@@H]1C	·	·	·	·	·	9	·
CCCNC(=O)c1cc2c(C(F)(F)F)nn(C)c2s1	859*	0	·	·	1	·	0
Cc1ccc2c(C)c(C(=O)N(C)C(C)c3ccncn3)oc2c1C (configuration not stated)	359*	0	-2	23	4	-7	0
O=C(Nc1ccc2c(c1)[C@H]1C[C@H](CC(=O)N3CCOCC3)O[C@H](CO)[C@H]1O2)C1CCOCC1	·	·	·	·	·	-5	·
Cc1ccc(Sc2cnccc2C#N)cc1	618*	2	-2	0	0	-1	2
COc1ccc(-c2nnc(SCC(=O)N3CCCCC3)o2)cc1	542*	1	0	-3	2	-1	0
CC(=O)Nc1ccc(NC(=O)C(C)c2cccc(C(=O)c3ccccc3)c2)cc1 (configuration not stated)	7	-2	-3	-1	-2	·	·
COc1ccc(S(=O)(=O)N(C)C[C@@H]2Oc3ccc(NS(C)(=O)=O)cc3CC(=O)N([C@@H](C)CO)C[C@H]2C)cc1	·	·	·	·	·	6	·
O=C(O)c1cccc(NC(=O)c2cccc(S(=O)(=O)Nc3cccc([N+](=O)[O-])c3)c2)c1	419*	0	76*	-1	1	1	2
SMILES	Mot1-301 SUMO	CDK5 p35 inh	ALR inh	NSD2 HMT inh	Glyco luc inh	Casp6 inh	Yeast Mot1 SUMO
Cc1ccc(S(=O)(=O)NCC[C@@H]2CC[C@H](NC(=O)NC(C)C)[C@@H](CO)O2)cc1	·	·	·	·	·	-3	·
COc1ccc(C(=O)COc2ccc3ccc(=O)oc3c2)cc1	426*	0	-4	0	-2	-2	0
CO[C@@H]1CN(C)C(=O)c2cc(NC(=O)Nc3cc(F)ccc3F)ccc2OC[C@H](C)N(C(=O)c2cnccn2)C[C@H]1C	·	·	·	·	·	0	·
CN(Cc1cc(=O)n2ccsc2n1)C1CCCCC1	6	0	-15	1	4	5	·
O=C(Nc1cccc(S(=O)(=O)N2CCCCC2)c1)c1ccccc1NS(=O)(=O)c1ccc(F)cc1	-11	-4	-2	1	-4	1	·
COc1ccccc1NC(=S)N(Cc1ccco1)Cc1cc2cccc(C)c2[nH]c1=O	387*	1	-5	2	2	·	0
Nc1ccc(C(=O)N/N=C/c2cn(Cc3ccccc3F)c3ccccc23)cc1	9	1	-11	-3	-6	2	·
Cc1cc(C)c2c(=O)[nH]cnc2n1	997*	0	4	1	5	0	0
CC(C)c1cc(N2CCOCC2)n2ncc(-c3ccccc3)c2n1	489*	0	8	-3	-4	0	0
COc1ccc(CN(CCC#N)C(=S)NC(=O)c2ccccc2)cc1	-2	1	1	1	0	·	·
CCOC(=O)c1c(CSc2ccc(C)cc2)n(C)c2cc(Br)c(O)c(CN(C)C)c12	-10	-3	?	6	-3	-4	·
C[C@H]1CN([C@@H](C)CO)S(=O)(=O)c2ccc(C3=CCCCC3)cc2O[C@@H]1CN(C)C(=O)c1ccc(F)cc1	·	·	·	·	·	-1	·
CC(C)(C)Cc1nc(-c2ccccn2)no1	392*	1	-7	-1	-6	·	0
CC1CCN(CCCCOc2ccc(F)cc2)CC1	548*	0	3	7	-3	·	0
CCOc1ccc(CCNC(=O)COC(=O)c2cccc(OC)c2O)cc1OCC	541*	-1	-11	1	1	-3	0
O=C(CSC(=O)c1ccccc1)Nc1ccccc1F	131	1	·	-1	1	0	·
Cc1ccc(C)c(N2CCN(C(=O)c3ccc(CS(=O)(=O)c4ccccc4C)o3)CC2)c1	-11	0	15	0	11	·	·
Nc1nc2ccccc2cc1-c1cccs1	435*	3	-4	-9	2	-3	-1
O=C(CCN1CCc2ccccc2C1)Nc1ccc2c(c1)OCO2	836*	0	-14	-4	-1	·	0
